The whole screen tested about 5,500 compounds, of which about 2,000 (36%) were called active. Roughly 18% stayed inconclusive and do not appear here. Cut-off read from the data, not from the text of the source: active = normalized growth mostly below about 0.91 (no sharp cut-off); inconclusive = no clear call, values can overlap the other calls; inactive = mostly above about 0.92. Some of the results follow.
Test: chemical genetic growth profiling, strain panel (AID 1159580);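 note: tested at 20 µM; growth read once vehicle control cultures reached saturation at 30 °C; 1 = growth at the plate median or of vehicle wells; lower values mean less growth of the strain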
Details: growth OD

Measured: normalized growth

C=C1CCC2C(CC2(C)C)C(=O)CCC1O (stereo unspecified)
inactive: S. cerevisiae deletion strains, locus YJL168C, strain set2, hits give low values 1.01 | S. cerevisiae deletion strains, locus YJL187C, strain SWE1 (second series), hits give low values 1.06 | S. cerevisiae deletion strains, locus YJL187C, strain SWE1, hits give low values 0.993 | S. cerevisiae deletion strains, locus YJR066W, strain TOR1, hits give low values 0.949 | S. cerevisiae deletion strains, locus YKL009W, strain mrt4, hits give low values 1.02 | S. cerevisiae deletion strains, locus YKL068W, hits give low values 1 | S. cerevisiae deletion strains, locus YKL085W, strain MDH1 (second series), hits give low values 0.993 | S. cerevisiae deletion strains, locus YKL085W, strain MDH1, hits give low values 0.993 | S. cerevisiae deletion strains, locus YKL160W, strain elf1, hits give low values 0.982 | S. cerevisiae deletion strains, locus YKR001C, strain vps1, hits give low values 1.02 | S. cerevisiae deletion strains, locus YKR026C, strain gcn3, hits give low values 1 | S. cerevisiae deletion strains, locus YKR091W, strain srl3, hits give low values 0.988 | S. cerevisiae deletion strains, locus YLL001W, strain dnm1, hits give low values 0.954 | S. cerevisiae deletion strains, locus YLL026W, hits give low values 1 | S. cerevisiae deletion strains, locus YLL041C, strain sdh2, hits give low values 0.987 | S. cerevisiae deletion strains, locus YLR027C, strain aat2, hits give low values 0.996 | S. cerevisiae deletion strains, locus YLR039C, strain RIC1, hits give low values 1.04 | S. cerevisiae deletion strains, locus YLR058C, strain SHM2, hits give low values 1.04 | S. cerevisiae deletion strains, locus YLR102C, strain apc9, hits give low values 1.01 | S. cerevisiae deletion strains, locus YLR113W, strain HOG1, hits give low values 1.01 | S. cerevisiae deletion strains, locus YLR221C, strain rsa3, hits give low values 1.04 | S. cerevisiae deletion strains, locus YLR258W, strain gsy2, hits give low values 0.993 | S. cerevisiae deletion strains, locus YLR262C, strain YPT6 (second series), hits give low values 1.01 | S. cerevisiae deletion strains, locus YLR268W, strain sec22, hits give low values 1 | S. cerevisiae deletion strains, locus YLR320W, strain mms22, hits give low values 1.06 | S. cerevisiae deletion strains, locus YLR342W, strain FKS1, hits give low values 0.997 | S. cerevisiae deletion strains, locus YLR357W, strain rsc2, hits give low values 0.981 | S. cerevisiae deletion strains, locus YLR370C, strain arc18, hits give low values 1 | S. cerevisiae deletion strains, locus YLR371W, strain rom2, hits give low values 1.02 | S. cerevisiae deletion strains, locus YLR384C, strain iki3, hits give low values 1.01 | S. cerevisiae deletion strains, locus YLR418C, strain cdc73, hits give low values 1.05 | S. cerevisiae deletion strains, locus YML016C, strain PPZ1, hits give low values 1.02 | S. cerevisiae deletion strains, locus YML032C, strain rad52, hits give low values 1.01 | S. cerevisiae deletion strains, locus YML120C, strain ndi1, hits give low values 0.965 | S. cerevisiae deletion strains, locus YML124C, strain tub3, hits give low values 1.01 | S. cerevisiae deletion strains, locus YMR058W, strain fet3, hits give low values 0.98 | S. cerevisiae deletion strains, locus YMR078C, strain ctf18, hits give low values 1.01 | S. cerevisiae deletion strains, locus YMR125W, strain sto1, hits give low values 0.973 | S. cerevisiae deletion strains, locus YMR129W, hits give low values 1.01 | S. cerevisiae deletion strains, locus YMR205C, strain PFK2, hits give low values 0.955 | S. cerevisiae deletion strains, locus YMR223W, strain ubp8, hits give low values 1.03 | S. cerevisiae deletion strains, locus YMR231W, strain pep5, hits give low values 1.01 | S. cerevisiae deletion strains, locus YMR307W, strain GAS1, hits give low values 1.07 | S. cerevisiae deletion strains, locus YNL067W, strain RPL9B, hits give low values 1.03 | S. cerevisiae deletion strains, locus YNL071W, strain lat1, hits give low values 0.992 | S. cerevisiae deletion strains, locus YNL128W, strain TEP1, hits give low values 0.993 | S. cerevisiae deletion strains, locus YNL183C, strain NPR1, hits give low values 0.968 | S. cerevisiae deletion strains, locus YNL209W, strain ssb2, hits give low values 0.987 | S. cerevisiae deletion strains, locus YNL233W, strain BNI4, hits give low values 1.05 | S. cerevisiae deletion strains, locus YNL248C, strain rpa49, hits give low values 1.01 | S. cerevisiae deletion strains, locus YNL250W, strain rad50, hits give low values 1.05 | S. cerevisiae deletion strains, locus YNL271C, strain bni1, hits give low values 1.01 | S. cerevisiae deletion strains, locus YNL298W, strain CLA4, hits give low values 1.03 | S. cerevisiae deletion strains, locus YNL307C, strain MCK1, hits give low values 1.03 | S. cerevisiae deletion strains, locus YNL322C, strain KRE1 (second series), hits give low values 0.974 | S. cerevisiae deletion strains, locus YNL322C, strain KRE1, hits give low values 0.991 | S. cerevisiae deletion strains, locus YNR049C, strain mso1, hits give low values 0.995 | S. cerevisiae deletion strains, locus YNR052C, strain pop2, hits give low values 1.03 | S. cerevisiae deletion strains, locus YOL012C, strain htz1 0.879 | S. cerevisiae deletion strains, locus YOL147C, strain pex11, hits give low values 1 | S. cerevisiae deletion strains, locus YOR001W, strain rrp6, hits give low values 1.02 | S. cerevisiae deletion strains, locus YOR061W, strain CKA2, hits give low values 1.02 | S. cerevisiae deletion strains, locus YOR069W, strain VPS5, hits give low values 1.01 | S. cerevisiae deletion strains, locus YOR070C, strain gyp1, hits give low values 1.02 | S. cerevisiae deletion strains, locus YOR080W, strain dia2, hits give low values 0.995 | S. cerevisiae deletion strains, locus YOR083W, strain WHI5, hits give low values 0.988 | S. cerevisiae deletion strains, locus YOR106W, strain vam3, hits give low values 0.961 | S. cerevisiae deletion strains, locus YOR136W, strain idh2, hits give low values 1.01 | S. cerevisiae deletion strains, locus YOR144C, strain elg1, hits give low values 1 | S. cerevisiae deletion strains, locus YOR184W, strain ser1, hits give low values 0.989 | S. cerevisiae deletion strains, locus YOR231W, strain MKK1, hits give low values 0.994 | S. cerevisiae deletion strains, locus YOR265W, strain rbl2, hits give low values 0.992 | S. cerevisiae deletion strains, locus YOR270C, strain vph1, hits give low values 0.986 | S. cerevisiae deletion strains, locus YOR290C, strain snf2, hits give low values 0.956 | S. cerevisiae deletion strains, locus YOR316C, strain cot1, hits give low values 1.03 | S. cerevisiae deletion strains, locus YPL051W, strain arl3, hits give low values 1 | S. cerevisiae deletion strains, locus YPL078C, strain atp4, hits give low values 0.946 | S. cerevisiae deletion strains, locus YPL106C, strain sse1, hits give low values 0.958 | S. cerevisiae deletion strains, locus YPL240C, strain hsp82, hits give low values 0.998 | S. cerevisiae deletion strains, locus YPL256C, strain CLN2, hits give low values 1.02 | S. cerevisiae deletion strains, locus YPR119W, strain clb2, hits give low values 1.02 | S. cerevisiae deletion strains, locus YPR141C, strain kar3, hits give low values 1.01 | S. cerevisiae deletion strains, locus YPR163C, strain tif3, hits give low values 1.02 | S. cerevisiae deletion strains, locus YPR167C, strain met16, hits give low values 1.02 | S. cerevisiae deletion strains, strain wtn01, hits give low values 1.01 | S. cerevisiae strains, strain wild type, hits give low values 0.989

Source: PubChem BioAssay AID1159580 (chemical genetic matrix, 2015)
